Source: PubChem BioAssay (Broad Institute)
NSD2 HMT inh = blocks human histone methyltransferase NSD2; 0.54% of 310,000 active; AID 743445; O96028; inhibition, % at 12.5 µM; NSD2 peptide methylation, AlphaScreen, 120 min; in the data active = inhibition above about 50%
Ecoli rRNA inh = inhibits bacterial ribosomal RNA function over humanized ribosomes; E. coli WT GFP vs humanized-ribosome RFP mutants, fluorescence, 24 h; stronger effect = lower value; DMSO median 0, no signal -100; GFP signal change (wild-type ribosome), % (test concentration not listed); 1.6% of 350,000 active; AID 720706;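 active = significant combined selectivity score with lowered wild-type GFP, culture density cut under 30%, mutant RFP and density less affected; inactive = any of these conditions unmet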
MLL AF4-AF9 inh = MLL-AF4/AF9 protein interaction inhibition; P42568; AlphaScreen, biotin-AF4 peptide binding to FLAG-AF9; inhibition, % at 10 µM; 0.47% of 350,000 active; AID 651704;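 active = every replicate reaching a set inhibition limit, whatever the replicate mean, cut at about 25% in these data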;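 note: 0% = plate neutral control median and 100% = total signal loss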
CASP6 VEID inh = blocks human caspase-6 cleavage activity | purified caspase-6, Z-VEID-R110 cleavage fluorescence | inhibition, % at 12.5 µM | 0.53% of 350,000 active;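 active = mean inhibition across replicates at least about 35%, with every replicate also reaching that limit, limit read from the data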;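 note: 0% = median of neutral control wells and 100% = no fluorescence left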
RAD52 inh = inhibitors of human RAD52 DNA annealing; 0.46% of 360,000 active; P43351; inhibition, % at 18.7 µM; recombinant RAD52 DNA annealing, FRET fluorescence;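 active = every replicate showing at least 50% inhibition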
Target sequence (P43351 whole entry, looked up): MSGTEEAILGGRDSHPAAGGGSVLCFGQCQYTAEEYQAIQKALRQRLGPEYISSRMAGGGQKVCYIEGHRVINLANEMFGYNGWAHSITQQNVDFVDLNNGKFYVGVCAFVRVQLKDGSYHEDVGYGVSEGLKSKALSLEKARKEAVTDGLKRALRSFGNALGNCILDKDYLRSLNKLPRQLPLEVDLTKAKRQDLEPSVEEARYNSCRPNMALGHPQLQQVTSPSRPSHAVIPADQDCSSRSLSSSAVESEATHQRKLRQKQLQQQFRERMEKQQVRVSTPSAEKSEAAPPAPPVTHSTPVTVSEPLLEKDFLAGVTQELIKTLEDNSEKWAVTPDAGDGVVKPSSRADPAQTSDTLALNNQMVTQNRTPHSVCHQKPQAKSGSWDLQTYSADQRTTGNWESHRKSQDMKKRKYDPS
Numbers without * were called inactive; x = no result given. Most compounds without a hit are left out; they make up all but 2.5% or so of the library.

SMILES	NSD2 HMT inh	Ecoli rRNA inh	MLL AF4-AF9 inh	CASP6 VEID inh	RAD52 inh
COC(=O)[C@@H]1[C@@H](CO)[C@@H]2Cn3c(ccc(-c4ccccc4F)c3=O)[C@H]1N2Cc1ccncc1	x	0.1	2.1	-0.7	106.9*
c1cc(-c2ccc(C3[C@H]4CNC[C@@H]3N4CC3CC3)cc2)ccn1 (stereo partly specified)	x	6.2	38.5*	-0.4	14.0
Cc1cc(/C=C2\C(=O)NC(=O)N(Cc3ccco3)C2=O)c(C)n1-c1ccc(C(=O)O)cc1	x	11.3	7.8	70.6*	-66.2
CS(=O)(=O)N1C[C@@H]2C(c3ccc(Br)cc3)[C@H](C1)N2CC1CC1 (stereo partly specified)	x	-4.1	x	x	x
O=c1oc2ccccc2c(O)c1C(c1ccc([N+](=O)[O-])cc1)c1c(O)c2ccccc2oc1=O	10.5	-21.0	-1.5	24.0	-9.9
O=C([C@H]1N[C@H]2c3cccc(=O)n3C[C@H]2[C@@H]1CO)N1CCCCC1	x	2.3	x	x	x
O=C(Cc1ccccc1)N1CCCCN2[C@H](CO)[C@@H](c3ccc(C#Cc4ccccc4)cc3)[C@H]2C1	x	-57.8	-0.9	54.1*	-16.5
COC(=O)[C@H]1[C@H](CO)[C@H]2Cn3c(ccc(-c4ccccc4)c3=O)[C@@H]1N2CC1CCCCC1	x	-11.0	2.1	3.9	3.6
CCOC(=O)c1c(C)n(CCOC)c2ccc(O)cc12	-48.8	x	x	x	x
CCOC(=O)c1cnc(SCc2ccc(Cl)c(Cl)c2)nc1N1CC1	x	-7.9*	-1.5	-4.8	-26.6
Cc1cccc(S(=O)(=O)N2[C@@H]3Cn4c(ccc(-c5ccncc5)c4=O)[C@H]2[C@@H](C(=O)O)[C@@H]3CO)c1	x	3.7	-2.6	4.4	-25.6
COC(=O)[C@H]1[C@H](CO)[C@H]2Cn3c(ccc(-c4ccccc4)c3=O)[C@@H]1N2CCc1ccccc1	x	-4.3	0.4	5.5	-0.2
COc1ccc(-n2nnnc2C(CCSC)N2CCC3(CC2)C(=O)NCN3c2ccccc2)cc1 (stereo unspecified)	x	-21.1*	4.4	0.9	-12.8
O=C(Cc1ccccc1)N1C[C@@H]2[C@H](c3ccccc31)[C@@H](CO)N2Cc1ccccc1	x	-5.8	1.7	1.7	-5.5
Cc1ccccc1-n1c(C)cc(/C=C2/C(=O)NC(=O)N(Cc3ccco3)C2=O)c1C	6.6	10.3	6.5	13.7	-160.9
O=C1NCN(c2ccccc2)C12CCN(C(c1ccccc1)c1nnnn1Cc1ccccc1)CC2 (stereo unspecified)	x	-20.7*	5.3	1.2	-13.3
Cc1c(N=Nc2c(O)[nH]c(=O)[nH]c2=O)c(=O)n(-c2ccccc2)n1C	-6.1	23.9	-3.0	40.8*	-83.9
C[C@H](CO)N1C[C@H](C)[C@H](CN(C)C(=O)Oc2ccccc2)OCc2ccccc2-c2c(n(C)c3ccccc23)C1=O	x	-1.4	0.9	1.2	12.4
Cc1c(N=Nc2c(O)n(-c3ccc(Br)cc3)c(=O)[nH]c2=O)c(=O)n(-c2ccccc2)n1C	0.5	-35.5*	-0.3	2.6	-25.3
CCCN1[C@@H]2c3ccc(-c4ccc(F)cc4)c(=O)n3C[C@H]1[C@H](CO)[C@H]2C(=O)OC	x	-2.2	0.3	0.4	56.7*
Cc1ccc(OCCn2cccc2/C=C2/C(=O)NC(=O)N(Cc3ccco3)C2=O)cc1	14.8	11.2	-4.8	76.2*	-114.9
COC(=O)[C@H]1[C@H](CO)[C@H]2Cn3c(ccc(-c4ccccc4F)c3=O)[C@@H]1N2Cc1ccccc1	x	-2.3	-5.9	0.7	1.4
CCOC(=O)C1CCN(/C=C2/C(=O)NC(=O)N(Cc3ccco3)C2=O)CC1	21.8	5.2	x	55.0*	-181.0
CN(C)CC#Cc1ccc([C@@H]2[C@H]3CN(C(=O)Cc4ccccn4)CCCCN3[C@H]2CO)cc1	x	2.0	3.2	2.0	43.8
N#Cc1cccc(-c2ccc([C@@H]3[C@@H](CO)N4CCCCN(C(=O)Cc5ccccc5)C[C@H]34)cc2)c1	x	-31.0	-2.4	-0.5	-44.0
SMILES	NSD2 HMT inh	Ecoli rRNA inh	MLL AF4-AF9 inh	CASP6 VEID inh	RAD52 inh
COC(=O)[C@H]1[C@H](CO)[C@H]2Cn3c(ccc(-c4ccccc4F)c3=O)[C@@H]1N2Cc1ccncc1	x	-2.3	-0.6	-2.4	123.0*
O=C(Cc1cccnc1)N1CCCCN2[C@H](CO)[C@H](c3ccc(/C=C/c4ccccc4)cc3)[C@H]2C1	x	-21.8	16.1	0.1	-22.9
CC1CCC(C(C)C)C(OC(=O)Cn2c(COc3ccccc3)[n+](C)c3ccccc32)C1 (stereo unspecified)	x	-51.5	25.2*	24.1	35.9
O=C(C(=C1N(Cc2ccc(Cl)nc2)CCN1Cc1ccc(Cl)nc1)[N+](=O)[O-])C(Cl)Cl	-0.9	8.8	-0.8	36.0*	-7.7
CCOC(=O)c1c(C)n(CC(O)CN2CCOCC2)c2cc(Br)c(OC)cc12 (stereo unspecified)	7.0	-42.5*	3.1	7.4	44.7
COC(=O)[C@H]1[C@H](CO)[C@H]2Cn3c(ccc(C4=CCCC4)c3=O)[C@@H]1N2C(=O)C1CCCCC1	x	0.2	x	x	x
COc1ccc(C(CNC(=O)Cc2ccc(Cl)c(Cl)c2)N2CCCCC2)cc1 (stereo unspecified)	-0.8	-31.9	5.4	-4.5	-68.3
COC(=O)[C@H]1[C@H](CO)[C@H]2Cn3c(ccc(C4=CCCC4)c3=O)[C@@H]1N2CC1CCCC1	x	-0.5	-0.4	-0.1	-25.4
CC(C)c1ccc(C(c2c(O)c3ccccc3oc2=O)c2c(O)c3ccccc3oc2=O)cc1	9.9	2.6	-3.5	66.3*	-2.9
CCOc1ccc(-c2cc(C)[n+](CCN3CCOCC3)c(-c3ccc(OCC)cc3)c2)cc1	1.0	-53.4*	x	0.7	11.0
CSCCC(NC(=O)CCC(=O)OC1CC[C@H]2[C@@H]3CC[C@H]4CC(=O)CC[C@]4(C)[C@H]3CC[C@]12C)C(=O)O (stereo partly specified)	0.2	-24.4*	1.8	-1.0	-1.5
Cc1ccc(C(=O)N[C@@H](C)CN2C3=NC[C@@H](Cc4ccccc4)N3C[C@H]2Cc2ccc(O)cc2)cc1Br	x	-53.7	27.3*	0.1	31.1
CCN1[C@@H]2c3ccc(-c4cccc(C(=O)N(C)C)c4)c(=O)n3C[C@H]1[C@H](CO)[C@H]2C(=O)OC	x	0.4	-28.3	-2.2	5.9
COC(=O)[C@@H]1[C@@H](CO)[C@@H]2Cn3c(ccc(-c4cccc(F)c4)c3=O)[C@H]1N2Cc1ccncc1	x	-1.6	0.4	0.7	-11.6
Cn1cccc1/C=C1\C(=O)NC(=O)N(Cc2ccco2)C1=O	24.0	x	x	x	x
CCCN1[C@@H]2Cn3c(ccc(-c4ccc(OC)cc4)c3=O)[C@H]1[C@@H](C(=O)OC)[C@@H]2CO	x	-0.4	-0.6	0.9	2.5
O=C(O)[C@H]1[C@H](CO)[C@H]2Cn3c(ccc(-c4ccncc4)c3=O)[C@@H]1N2C(=O)C1CCCCC1	x	0.3	-4.5	-6.4	-20.8
Cc1cc(/C=C2\C(=O)NC(=O)N(Cc3ccco3)C2=O)c(C)n1-c1ccc(O)cc1	8.3	5.4	1.4	69.0*	-1.8
Cc1ccc(/C=C2\C(=O)NC(=O)N(Cc3ccccc3Cl)C2=O)o1	4.4	1.3	-9.7	50.6*	-51.3
